Source: the supplement of paper PMC11732987, “Enantioselective OTUD7B fragment discovery through chemoproteomics screening and high-throughput optimisation” (Communications Chemistry, 2025)

What was measured:
Assay in all cases: log2 ratio of Biotin-Ahx-Ub-VS probe labelling (fragment/DMSO); higher = less target engagement (more negative = stronger competition), active = hit call of the paper (q ≤ 0.05, log2 ratio ≤ -1)
Details in all cases: compound concentration: 200 uM; treatment time: 3 h
USP19 = target: T1, USP19 (UniProt O94966)
T1 sequence (whole entry): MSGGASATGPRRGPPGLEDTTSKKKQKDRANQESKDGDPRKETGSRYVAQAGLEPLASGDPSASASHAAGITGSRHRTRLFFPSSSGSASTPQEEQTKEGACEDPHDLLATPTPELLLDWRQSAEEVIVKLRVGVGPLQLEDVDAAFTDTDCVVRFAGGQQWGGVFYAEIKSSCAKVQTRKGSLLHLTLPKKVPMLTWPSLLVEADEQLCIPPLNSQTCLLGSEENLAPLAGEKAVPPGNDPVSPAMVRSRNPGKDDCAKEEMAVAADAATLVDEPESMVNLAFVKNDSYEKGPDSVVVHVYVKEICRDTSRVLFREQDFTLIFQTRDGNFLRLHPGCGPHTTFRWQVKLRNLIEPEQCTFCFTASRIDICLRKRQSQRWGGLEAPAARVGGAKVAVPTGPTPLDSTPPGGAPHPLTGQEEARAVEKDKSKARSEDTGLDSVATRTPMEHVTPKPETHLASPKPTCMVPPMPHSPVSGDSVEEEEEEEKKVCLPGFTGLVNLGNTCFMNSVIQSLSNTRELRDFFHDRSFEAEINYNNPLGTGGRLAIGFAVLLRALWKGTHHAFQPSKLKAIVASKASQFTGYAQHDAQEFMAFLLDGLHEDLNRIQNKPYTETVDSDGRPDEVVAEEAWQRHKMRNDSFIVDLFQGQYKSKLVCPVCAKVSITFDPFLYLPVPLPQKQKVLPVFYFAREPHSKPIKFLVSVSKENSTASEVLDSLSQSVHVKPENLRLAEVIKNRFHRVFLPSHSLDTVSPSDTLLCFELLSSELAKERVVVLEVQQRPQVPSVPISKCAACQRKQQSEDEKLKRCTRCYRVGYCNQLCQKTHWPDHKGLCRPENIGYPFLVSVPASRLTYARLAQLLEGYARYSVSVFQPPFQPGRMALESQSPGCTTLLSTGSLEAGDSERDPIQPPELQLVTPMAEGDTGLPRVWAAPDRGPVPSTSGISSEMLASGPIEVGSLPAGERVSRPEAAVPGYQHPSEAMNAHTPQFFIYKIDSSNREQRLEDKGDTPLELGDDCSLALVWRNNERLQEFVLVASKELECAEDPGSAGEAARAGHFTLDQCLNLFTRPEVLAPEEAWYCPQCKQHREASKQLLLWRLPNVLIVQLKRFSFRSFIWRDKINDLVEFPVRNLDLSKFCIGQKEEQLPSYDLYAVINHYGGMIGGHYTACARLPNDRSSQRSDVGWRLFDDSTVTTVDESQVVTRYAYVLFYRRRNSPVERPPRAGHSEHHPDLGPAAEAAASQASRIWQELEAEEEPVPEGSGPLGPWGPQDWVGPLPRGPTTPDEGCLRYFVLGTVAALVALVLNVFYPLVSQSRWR
Summary of the method: (§1)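 Labelled DUBs from HEK293T lysate were NeutrAvidin-enriched, digested with LysC and trypsin, and run by diaPASEF LC-MS/MS. Before that, each 495 µg sample in Tris/CHAPS/IGEPAL buffer with protease inhibitors was treated in triplicate with fragment at 200 µM or vehicle for 3 h, then with Biotin-Ahx-Ub-VS at 0.5 µM final for 1 h. Values are average log2 ratios of fragment over vehicle by unpaired t-test, based on global-median-normalised Spectronaut label-free quantities from proteins with ≥2 unique peptides.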

USP22 = target: T2, USP22 (UniProt Q9UPT9)
T2 sequence (whole entry): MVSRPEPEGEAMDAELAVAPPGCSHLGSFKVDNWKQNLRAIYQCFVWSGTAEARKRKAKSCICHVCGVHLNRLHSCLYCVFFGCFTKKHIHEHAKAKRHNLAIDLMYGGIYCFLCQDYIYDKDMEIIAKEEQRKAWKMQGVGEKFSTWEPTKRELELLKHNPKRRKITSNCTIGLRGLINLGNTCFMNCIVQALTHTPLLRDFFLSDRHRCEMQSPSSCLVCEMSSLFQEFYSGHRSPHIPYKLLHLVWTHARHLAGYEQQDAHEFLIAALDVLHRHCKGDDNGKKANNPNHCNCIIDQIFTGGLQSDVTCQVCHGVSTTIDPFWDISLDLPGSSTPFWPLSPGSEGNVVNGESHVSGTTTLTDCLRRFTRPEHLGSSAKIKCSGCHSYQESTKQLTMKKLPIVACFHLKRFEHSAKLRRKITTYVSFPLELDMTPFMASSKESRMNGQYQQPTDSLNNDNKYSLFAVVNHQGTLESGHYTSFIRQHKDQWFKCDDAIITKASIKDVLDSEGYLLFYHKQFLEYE
Summary of the method: as §1

USP24 = USP24 (UniProt Q9UPU5)
USP24, sequence (Q9UPU5 whole entry): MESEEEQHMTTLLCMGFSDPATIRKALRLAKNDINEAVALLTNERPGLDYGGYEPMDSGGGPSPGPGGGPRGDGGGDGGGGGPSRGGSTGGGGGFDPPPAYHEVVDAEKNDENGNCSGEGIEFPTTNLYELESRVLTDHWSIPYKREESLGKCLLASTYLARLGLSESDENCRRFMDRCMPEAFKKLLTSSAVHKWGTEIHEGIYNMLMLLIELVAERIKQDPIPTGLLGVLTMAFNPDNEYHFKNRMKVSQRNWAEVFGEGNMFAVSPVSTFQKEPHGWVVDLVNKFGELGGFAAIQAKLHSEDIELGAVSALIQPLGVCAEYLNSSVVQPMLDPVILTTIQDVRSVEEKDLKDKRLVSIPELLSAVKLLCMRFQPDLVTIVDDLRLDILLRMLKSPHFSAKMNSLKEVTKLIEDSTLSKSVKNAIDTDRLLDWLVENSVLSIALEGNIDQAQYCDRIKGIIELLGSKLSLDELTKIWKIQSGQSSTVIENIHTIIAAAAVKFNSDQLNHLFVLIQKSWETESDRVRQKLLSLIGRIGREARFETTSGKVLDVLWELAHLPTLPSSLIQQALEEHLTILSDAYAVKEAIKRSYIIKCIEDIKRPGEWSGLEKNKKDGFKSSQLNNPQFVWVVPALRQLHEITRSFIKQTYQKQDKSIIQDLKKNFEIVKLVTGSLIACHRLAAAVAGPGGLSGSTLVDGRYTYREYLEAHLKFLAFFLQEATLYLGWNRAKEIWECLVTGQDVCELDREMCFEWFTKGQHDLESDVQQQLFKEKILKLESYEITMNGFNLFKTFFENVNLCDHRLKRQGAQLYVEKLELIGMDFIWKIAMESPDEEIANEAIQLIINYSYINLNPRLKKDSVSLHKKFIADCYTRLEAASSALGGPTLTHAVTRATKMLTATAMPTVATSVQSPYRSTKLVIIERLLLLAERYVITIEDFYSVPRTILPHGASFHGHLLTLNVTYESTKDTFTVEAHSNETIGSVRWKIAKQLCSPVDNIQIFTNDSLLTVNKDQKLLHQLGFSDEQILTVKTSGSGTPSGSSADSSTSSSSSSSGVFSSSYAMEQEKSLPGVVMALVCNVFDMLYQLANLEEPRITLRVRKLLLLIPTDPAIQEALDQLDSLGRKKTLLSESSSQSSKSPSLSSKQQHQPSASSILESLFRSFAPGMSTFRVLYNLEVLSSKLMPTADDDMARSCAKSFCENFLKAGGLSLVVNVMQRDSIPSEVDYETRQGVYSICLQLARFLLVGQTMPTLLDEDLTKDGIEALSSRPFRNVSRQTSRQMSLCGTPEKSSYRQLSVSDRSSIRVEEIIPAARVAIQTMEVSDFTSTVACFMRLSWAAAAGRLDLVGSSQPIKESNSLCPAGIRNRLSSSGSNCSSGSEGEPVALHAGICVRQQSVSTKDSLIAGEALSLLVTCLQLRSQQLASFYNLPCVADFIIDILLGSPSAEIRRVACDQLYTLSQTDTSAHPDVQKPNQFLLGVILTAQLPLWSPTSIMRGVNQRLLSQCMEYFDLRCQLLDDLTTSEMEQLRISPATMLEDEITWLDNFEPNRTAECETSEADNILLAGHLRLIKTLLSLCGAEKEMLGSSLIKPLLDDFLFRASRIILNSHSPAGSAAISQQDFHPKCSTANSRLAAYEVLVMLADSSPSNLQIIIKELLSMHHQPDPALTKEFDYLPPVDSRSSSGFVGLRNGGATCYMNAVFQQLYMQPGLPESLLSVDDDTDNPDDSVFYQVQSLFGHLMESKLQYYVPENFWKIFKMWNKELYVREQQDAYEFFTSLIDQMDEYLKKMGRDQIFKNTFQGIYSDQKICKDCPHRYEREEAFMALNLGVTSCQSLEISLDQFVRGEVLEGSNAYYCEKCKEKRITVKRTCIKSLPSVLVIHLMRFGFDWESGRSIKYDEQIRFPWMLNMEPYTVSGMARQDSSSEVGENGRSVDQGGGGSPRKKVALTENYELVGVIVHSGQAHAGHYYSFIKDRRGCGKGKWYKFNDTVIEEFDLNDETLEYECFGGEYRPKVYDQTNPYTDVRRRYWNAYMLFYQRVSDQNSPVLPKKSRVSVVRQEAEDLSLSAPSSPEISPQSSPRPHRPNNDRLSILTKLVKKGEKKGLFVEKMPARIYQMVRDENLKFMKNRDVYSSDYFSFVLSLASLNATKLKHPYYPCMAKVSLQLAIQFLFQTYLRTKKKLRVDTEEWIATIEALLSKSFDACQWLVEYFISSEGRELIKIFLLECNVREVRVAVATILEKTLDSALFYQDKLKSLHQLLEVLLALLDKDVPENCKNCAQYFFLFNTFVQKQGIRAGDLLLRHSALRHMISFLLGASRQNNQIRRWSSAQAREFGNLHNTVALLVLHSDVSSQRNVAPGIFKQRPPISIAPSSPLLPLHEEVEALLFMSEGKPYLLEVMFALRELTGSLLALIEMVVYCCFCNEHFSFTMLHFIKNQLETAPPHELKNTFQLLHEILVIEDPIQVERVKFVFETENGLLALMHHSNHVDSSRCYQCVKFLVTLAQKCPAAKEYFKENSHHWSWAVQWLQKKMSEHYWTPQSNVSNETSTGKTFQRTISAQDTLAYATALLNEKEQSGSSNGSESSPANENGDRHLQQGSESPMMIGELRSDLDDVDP
Summary of the method: as §1

USP25 = target: T3, USP25 (UniProt Q9UHP3)
T3 sequence (whole entry): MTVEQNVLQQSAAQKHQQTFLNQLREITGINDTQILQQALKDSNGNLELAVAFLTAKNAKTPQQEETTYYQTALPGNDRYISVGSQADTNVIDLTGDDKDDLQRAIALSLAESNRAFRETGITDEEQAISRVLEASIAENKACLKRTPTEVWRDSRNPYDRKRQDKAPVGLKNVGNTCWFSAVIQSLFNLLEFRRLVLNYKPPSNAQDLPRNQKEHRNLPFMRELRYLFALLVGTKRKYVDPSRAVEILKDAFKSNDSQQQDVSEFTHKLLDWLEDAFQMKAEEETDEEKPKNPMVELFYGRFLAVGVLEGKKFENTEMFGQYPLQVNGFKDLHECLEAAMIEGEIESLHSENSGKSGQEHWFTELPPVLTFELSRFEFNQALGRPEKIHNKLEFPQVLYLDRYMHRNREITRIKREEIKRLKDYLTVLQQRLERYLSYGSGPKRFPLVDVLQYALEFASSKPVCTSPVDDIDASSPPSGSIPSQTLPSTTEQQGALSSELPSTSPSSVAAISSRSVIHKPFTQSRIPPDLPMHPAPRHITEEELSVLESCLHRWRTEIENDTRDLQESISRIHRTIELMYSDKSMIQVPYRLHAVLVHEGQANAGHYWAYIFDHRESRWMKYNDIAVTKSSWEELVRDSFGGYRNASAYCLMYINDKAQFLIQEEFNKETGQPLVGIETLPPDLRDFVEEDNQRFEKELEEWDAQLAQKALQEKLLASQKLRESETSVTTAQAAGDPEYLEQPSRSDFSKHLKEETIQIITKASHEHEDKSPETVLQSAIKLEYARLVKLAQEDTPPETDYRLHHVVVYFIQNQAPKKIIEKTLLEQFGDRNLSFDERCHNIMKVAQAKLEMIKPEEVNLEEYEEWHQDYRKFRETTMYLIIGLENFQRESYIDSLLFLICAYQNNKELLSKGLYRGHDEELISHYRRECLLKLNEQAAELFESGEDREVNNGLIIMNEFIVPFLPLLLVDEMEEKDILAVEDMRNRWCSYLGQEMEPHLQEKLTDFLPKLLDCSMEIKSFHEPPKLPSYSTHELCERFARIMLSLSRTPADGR
Summary of the method: as §1

USP28 = target: T4, USP28 (UniProt Q96RU2)
T4 sequence (whole entry): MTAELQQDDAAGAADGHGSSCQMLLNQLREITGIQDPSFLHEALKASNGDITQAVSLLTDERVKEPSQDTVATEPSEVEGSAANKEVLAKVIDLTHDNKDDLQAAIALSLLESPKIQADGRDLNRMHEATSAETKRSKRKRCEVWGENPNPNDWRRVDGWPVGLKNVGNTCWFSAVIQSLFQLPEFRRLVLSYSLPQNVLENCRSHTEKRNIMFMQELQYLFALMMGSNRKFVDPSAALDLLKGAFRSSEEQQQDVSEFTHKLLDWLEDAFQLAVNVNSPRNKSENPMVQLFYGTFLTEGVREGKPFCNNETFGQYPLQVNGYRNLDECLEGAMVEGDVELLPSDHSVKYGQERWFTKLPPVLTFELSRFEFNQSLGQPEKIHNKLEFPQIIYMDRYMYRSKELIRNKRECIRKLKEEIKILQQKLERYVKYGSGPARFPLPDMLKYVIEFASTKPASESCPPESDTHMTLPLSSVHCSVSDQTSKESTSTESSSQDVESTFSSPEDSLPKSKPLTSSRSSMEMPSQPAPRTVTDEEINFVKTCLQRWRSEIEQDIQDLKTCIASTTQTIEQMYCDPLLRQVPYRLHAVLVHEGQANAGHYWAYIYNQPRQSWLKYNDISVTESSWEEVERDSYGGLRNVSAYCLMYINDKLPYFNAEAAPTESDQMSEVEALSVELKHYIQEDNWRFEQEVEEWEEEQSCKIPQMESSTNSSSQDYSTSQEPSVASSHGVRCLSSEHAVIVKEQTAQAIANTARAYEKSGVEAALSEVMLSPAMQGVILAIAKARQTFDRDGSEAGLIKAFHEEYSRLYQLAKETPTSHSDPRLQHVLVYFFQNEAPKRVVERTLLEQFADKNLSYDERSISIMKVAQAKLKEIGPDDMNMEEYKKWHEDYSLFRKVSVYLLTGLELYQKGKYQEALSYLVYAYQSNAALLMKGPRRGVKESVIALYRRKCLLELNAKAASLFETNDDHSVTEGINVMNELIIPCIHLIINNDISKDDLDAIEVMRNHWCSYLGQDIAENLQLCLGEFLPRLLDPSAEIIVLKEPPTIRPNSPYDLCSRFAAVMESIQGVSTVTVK
Summary of the method: as §1

Measured: log2 ratio of Biotin-Ahx-Ub-VS probe labelling

O=C(CCl)N1CCN(C(=O)Nc2ccccc2)CC1
inactive: USP19 -0.276 | USP22 0.14 | USP24 0.00221 | USP25 -0.151 | USP28 -0.246
